The source made the active and inactive calls.

This is an account of results in PubChem BioAssay.

Assay [1] relates to PRMT1 (protein arginine N-methyltransferase 1). The experiment in a line: PRMT1 binders on small-molecule microarrays, primary screen, biochemical, small-molecule microarray, 635 nm fluorescence (AID 1088).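 Note: binding of Prmt1 protein to compounds spotted on small-molecule microarray slides.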 As to conditions: small-molecule microarray binding, higher = more signal.
Assay [2] in a line: yeast growth modulation, basal conditions, primary screen, YJM789 clinical isolate, OD600, 24 h (AID 1089).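 Note: growth of clinical yeast isolate S. cerevisiae YJM 789 seeded 1000 cells per well; test concentration not given here.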 To be noted: S. cerevisiae YJM789 growth, higher = more signal, called active from +8 up or from −8 down.
The nature of assay [3]: fission yeast growth modulation, primary screen, strain 972, OD600, 24 h, no modulator (AID 1090).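 Note: basal condition with compound alone and no growth modifier present; test concentration not given here.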 As to conditions: S. pombe 972 growth, higher = more signal, called active from +8 up or from −8 down.
Assay [4] is described as follows: S. cerevisiae growth modulation with rapamycin, primary screen, strain BY4716, OD600, 96 h (AID 1091). Note: test concentration not given here. To be noted: higher = more signal, called active from +8 up or from −8 down.
Assay [5] concerns the target Torsin-1A-interacting protein 2 (Homo sapiens) (UniProt Q8NFQ8). Description: LULL1 binders on small-molecule microarray, primary screen, cell lysate, human LULL1 lysate, 635/667 nm fluorescence (AID 1092).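 Note: probe is lysate of COS7 cells overexpressing human LULL1; score merges per-feature 667 nm fluorescence with signal-to-noise.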 To be noted: hLULL1 lysate binding, 635 nm fluorescence, higher = more signal.
Assay [6] is described as follows: E. coli growth modulation, two-sided OD650, primary screen, E. coli filamentation project, strain DRC41, 24 h (AID 1093).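 Note: MC1000 strain lacking acrAB efflux and sulA so SOS filamentation is blocked; test concentration not given here.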 To be noted: OD650, 24 h, higher = more signal, called active from +8 up or from −8 down.
Assay [7] can be described thus: small-molecule microarray binders of probe aLefty2, primary screen, biochemical, biotinylated probe, 635/667 nm fluorescence (AID 1094).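 Note: score merges spot fluorescence near 667 nm with spot signal-to-noise ratio.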 To be noted: higher = more signal.
Assay [8] deals with Noggin (protein binding on small-molecule microarray). The experiment in a line: Noggin binders on small-molecule microarray, primary screen, biochemical, 635/667 nm fluorescence (AID 1095).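 Note: score merges 667 nm feature fluorescence with signal to noise over triplicate slides.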 As to conditions: 635 nm fluorescence, higher = more signal.
Assay [9] has as its target Neurogenic locus notch homolog protein 3 (Homo sapiens) (UniProt Q9UM47). The experiment in a line: NOTCH3 binders on small-molecule microarray, primary screen, biochemical, 635/667 nm fluorescence (AID 1096). To be noted: NOTCH3 binding, 635 nm fluorescence, higher = more signal.
The nature of assay [10]: small-molecule microarray binders of probe aEGFR, primary screen, biochemical, biotinylated probe, 635/667 nm fluorescence (AID 1097).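 Note: probe is a biotinylated anti-EGFR antibody binding compounds printed on slides; score combines fluorescence near 667 nm and signal to noise of each spot.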 As to conditions: higher = more signal.
The test system of assay [11] is Plasmodium falciparum Sir2 (PF13_0152, Sir2A). The experiment in a line: pfSir2 binders on small-molecule microarrays, primary screen, biochemical, small-molecule microarray, 635 nm fluorescence (AID 1098).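 Note: score merges spot fluorescence intensity with its signal-to-noise ratio.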 As to conditions: small-molecule microarray binding, fluorescence 635 nm; higher = more signal.
Assay [12] is described as follows: small-molecule microarray binders of probe aDKK1, primary screen, biochemical, biotinylated probe, 635/667 nm fluorescence (AID 1099).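 Note: score merges 667nm spot fluorescence with signal to noise across triplicate slides; reference of the scale not given here.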 To be noted: higher = more signal.
A short description of assay [13]: small-molecule microarray binders of probe aCHRDL2, primary screen, biochemical, biotinylated probe, 635/667 nm fluorescence (AID 1100). As to conditions: higher = more signal.
The nature of assay [14]: splicing luciferase reporter signal modulators, primary screen, spliceosome inhibition project, cell-based, HEK293, splice +/- reporter (AID 1101).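 Note: HEK293 cells carrying a splicing-competent luciferase reporter gene; test concentration not given here.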 To be noted: luminescence, 24 h, higher = more signal, called active from +8 up or from −8 down. (Reporter assays use an easily measured gene product as a stand-in for the process of interest.)
Assay [15] addresses Fibroblast growth factor 10 (Homo sapiens) (UniProt O15520). Description: FGF10 binders on small-molecule microarrays, primary screen, biochemical, small-molecule microarray, 635 nm fluorescence (AID 1102). As to conditions: FGF10 binding, fluorescence 635 nm, higher = more signal.
Assay [16] deals with glycogen synthase kinase-3 (GSK3A per assay name; protocol says GSK3B). The experiment in a line: GSK3 binders on small-molecule microarrays, primary screen, biochemical, small-molecule microarray, 635 nm fluorescence, GSK3A (AID 1103). Note: the record names both GSK3A and GSK3B. To be noted: small-molecule microarray binding, fluorescence 635 nm; higher = more signal.
The target of assay [17] is Epidermal growth factor receptor (Homo sapiens) (UniProt P00533). Description: EGFR binders on small-molecule microarrays, primary screen, biochemical, small-molecule microarray, 635 nm fluorescence (AID 1104).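 Note: score merges 667 nm emission intensity with spot signal to noise over triplicate slides.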 As to conditions: EGFR binding, higher = more signal.
Chain of Epidermal growth factor receptor (Homo sapiens) (P00533 whole entry, looked up): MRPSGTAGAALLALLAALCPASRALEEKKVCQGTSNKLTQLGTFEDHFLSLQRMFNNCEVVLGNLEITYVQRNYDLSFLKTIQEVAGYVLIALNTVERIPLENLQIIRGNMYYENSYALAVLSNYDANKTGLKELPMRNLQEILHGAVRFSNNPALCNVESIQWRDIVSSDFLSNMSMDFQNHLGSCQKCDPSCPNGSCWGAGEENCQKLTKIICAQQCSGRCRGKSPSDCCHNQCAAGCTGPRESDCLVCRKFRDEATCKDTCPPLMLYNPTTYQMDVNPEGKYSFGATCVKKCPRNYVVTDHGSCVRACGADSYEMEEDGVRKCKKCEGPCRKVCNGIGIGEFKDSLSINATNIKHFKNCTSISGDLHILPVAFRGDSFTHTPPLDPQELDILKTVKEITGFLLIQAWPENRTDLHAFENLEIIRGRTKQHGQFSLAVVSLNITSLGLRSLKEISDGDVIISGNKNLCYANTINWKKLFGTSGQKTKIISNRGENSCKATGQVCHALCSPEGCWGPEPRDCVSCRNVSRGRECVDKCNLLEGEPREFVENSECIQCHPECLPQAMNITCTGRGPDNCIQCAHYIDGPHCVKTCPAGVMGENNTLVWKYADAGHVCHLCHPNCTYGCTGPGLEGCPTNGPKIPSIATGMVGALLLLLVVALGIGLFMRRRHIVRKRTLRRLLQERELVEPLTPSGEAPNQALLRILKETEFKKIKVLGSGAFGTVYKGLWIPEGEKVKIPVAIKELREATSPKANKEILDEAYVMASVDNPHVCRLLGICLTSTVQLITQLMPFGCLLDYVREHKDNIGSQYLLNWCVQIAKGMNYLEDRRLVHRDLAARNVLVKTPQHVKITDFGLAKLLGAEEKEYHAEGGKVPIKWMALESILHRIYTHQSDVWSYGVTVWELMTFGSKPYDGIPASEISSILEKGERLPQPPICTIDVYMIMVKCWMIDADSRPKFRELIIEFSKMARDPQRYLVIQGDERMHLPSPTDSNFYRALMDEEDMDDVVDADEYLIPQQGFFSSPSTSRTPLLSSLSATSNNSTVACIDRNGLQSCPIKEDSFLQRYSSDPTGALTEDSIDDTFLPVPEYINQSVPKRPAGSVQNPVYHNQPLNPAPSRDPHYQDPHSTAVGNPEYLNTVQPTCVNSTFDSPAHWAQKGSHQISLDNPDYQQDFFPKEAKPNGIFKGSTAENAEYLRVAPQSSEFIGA
For assay [18], the target named is Follistatin-related protein 3 (Homo sapiens) (UniProt O95633). Description: FSTL3 binders on small-molecule microarrays, primary screen, biochemical, small-molecule microarray, 635 nm fluorescence (AID 1105).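 Note: score merges emission near 667 nm and signal to noise per printed spot across three slides.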 As to conditions: FSTL3 binding, higher = more signal.
Chain of Follistatin-related protein 3 (Homo sapiens) (O95633 whole entry, looked up): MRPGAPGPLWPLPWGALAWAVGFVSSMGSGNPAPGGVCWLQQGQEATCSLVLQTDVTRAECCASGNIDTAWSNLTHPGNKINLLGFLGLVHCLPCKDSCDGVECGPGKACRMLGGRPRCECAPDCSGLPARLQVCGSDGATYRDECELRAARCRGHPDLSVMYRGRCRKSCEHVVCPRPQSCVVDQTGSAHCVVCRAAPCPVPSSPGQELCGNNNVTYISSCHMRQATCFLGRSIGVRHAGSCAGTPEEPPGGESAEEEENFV
The target in assay [19] is Dickkopf-related protein 1 (Homo sapiens) (UniProt O94907). Description: DKK1 binders on small-molecule microarrays, primary screen, biochemical, small-molecule microarray, 635 nm fluorescence scan (AID 1106).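 Note: score merges emission near 667 nm with signal to noise over three replicate slides.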 To be noted: DKK1 binding, higher = more signal.
Chain of Dickkopf-related protein 1 (Homo sapiens) (O94907 whole entry, looked up): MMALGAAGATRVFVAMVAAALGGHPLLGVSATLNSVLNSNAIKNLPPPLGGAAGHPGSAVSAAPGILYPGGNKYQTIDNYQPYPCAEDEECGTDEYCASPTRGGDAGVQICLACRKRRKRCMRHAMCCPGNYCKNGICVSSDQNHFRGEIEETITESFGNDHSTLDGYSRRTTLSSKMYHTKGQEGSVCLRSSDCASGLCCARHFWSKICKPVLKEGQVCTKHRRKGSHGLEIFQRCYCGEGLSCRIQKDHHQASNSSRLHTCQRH
Assay [20] concerns Inhibin beta A chain (activin A). The experiment in a line: INHBA (activin A) binders on microarrays, primary screen, biochemical, small-molecule microarray, 635 nm fluorescence scan (AID 1107).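 Note: mouse activin A protein probed at 4.33 µg/mL on printed slides; score merges bound-protein fluorescence near 667 nm with spot signal-to-noise.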 As to conditions: small-molecule microarray binding, higher = more signal.

Chain of Torsin-1A-interacting protein 2 (Homo sapiens) (Q8NFQ8 whole entry, looked up): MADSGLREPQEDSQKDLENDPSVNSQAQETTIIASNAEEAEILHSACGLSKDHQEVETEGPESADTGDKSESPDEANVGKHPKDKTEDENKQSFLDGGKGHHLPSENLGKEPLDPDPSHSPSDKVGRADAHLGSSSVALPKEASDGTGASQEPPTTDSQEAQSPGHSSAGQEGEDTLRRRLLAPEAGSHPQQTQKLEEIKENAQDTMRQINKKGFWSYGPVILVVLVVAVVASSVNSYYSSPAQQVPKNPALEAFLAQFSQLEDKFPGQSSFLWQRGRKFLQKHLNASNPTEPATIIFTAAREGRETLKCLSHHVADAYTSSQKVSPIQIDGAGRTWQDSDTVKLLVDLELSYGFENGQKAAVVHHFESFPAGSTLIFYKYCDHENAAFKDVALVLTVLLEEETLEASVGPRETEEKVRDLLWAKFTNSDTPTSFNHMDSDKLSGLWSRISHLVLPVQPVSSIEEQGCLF
Chain of Fibroblast growth factor 10 (Homo sapiens) (O15520 whole entry, looked up): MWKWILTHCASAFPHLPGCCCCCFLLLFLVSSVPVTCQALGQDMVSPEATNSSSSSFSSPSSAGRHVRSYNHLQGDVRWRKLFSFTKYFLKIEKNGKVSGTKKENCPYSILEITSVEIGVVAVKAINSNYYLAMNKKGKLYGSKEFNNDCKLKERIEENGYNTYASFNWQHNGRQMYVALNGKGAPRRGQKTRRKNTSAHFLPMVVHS
Chain of Neurogenic locus notch homolog protein 3 (Homo sapiens) (Q9UM47 whole entry, looked up): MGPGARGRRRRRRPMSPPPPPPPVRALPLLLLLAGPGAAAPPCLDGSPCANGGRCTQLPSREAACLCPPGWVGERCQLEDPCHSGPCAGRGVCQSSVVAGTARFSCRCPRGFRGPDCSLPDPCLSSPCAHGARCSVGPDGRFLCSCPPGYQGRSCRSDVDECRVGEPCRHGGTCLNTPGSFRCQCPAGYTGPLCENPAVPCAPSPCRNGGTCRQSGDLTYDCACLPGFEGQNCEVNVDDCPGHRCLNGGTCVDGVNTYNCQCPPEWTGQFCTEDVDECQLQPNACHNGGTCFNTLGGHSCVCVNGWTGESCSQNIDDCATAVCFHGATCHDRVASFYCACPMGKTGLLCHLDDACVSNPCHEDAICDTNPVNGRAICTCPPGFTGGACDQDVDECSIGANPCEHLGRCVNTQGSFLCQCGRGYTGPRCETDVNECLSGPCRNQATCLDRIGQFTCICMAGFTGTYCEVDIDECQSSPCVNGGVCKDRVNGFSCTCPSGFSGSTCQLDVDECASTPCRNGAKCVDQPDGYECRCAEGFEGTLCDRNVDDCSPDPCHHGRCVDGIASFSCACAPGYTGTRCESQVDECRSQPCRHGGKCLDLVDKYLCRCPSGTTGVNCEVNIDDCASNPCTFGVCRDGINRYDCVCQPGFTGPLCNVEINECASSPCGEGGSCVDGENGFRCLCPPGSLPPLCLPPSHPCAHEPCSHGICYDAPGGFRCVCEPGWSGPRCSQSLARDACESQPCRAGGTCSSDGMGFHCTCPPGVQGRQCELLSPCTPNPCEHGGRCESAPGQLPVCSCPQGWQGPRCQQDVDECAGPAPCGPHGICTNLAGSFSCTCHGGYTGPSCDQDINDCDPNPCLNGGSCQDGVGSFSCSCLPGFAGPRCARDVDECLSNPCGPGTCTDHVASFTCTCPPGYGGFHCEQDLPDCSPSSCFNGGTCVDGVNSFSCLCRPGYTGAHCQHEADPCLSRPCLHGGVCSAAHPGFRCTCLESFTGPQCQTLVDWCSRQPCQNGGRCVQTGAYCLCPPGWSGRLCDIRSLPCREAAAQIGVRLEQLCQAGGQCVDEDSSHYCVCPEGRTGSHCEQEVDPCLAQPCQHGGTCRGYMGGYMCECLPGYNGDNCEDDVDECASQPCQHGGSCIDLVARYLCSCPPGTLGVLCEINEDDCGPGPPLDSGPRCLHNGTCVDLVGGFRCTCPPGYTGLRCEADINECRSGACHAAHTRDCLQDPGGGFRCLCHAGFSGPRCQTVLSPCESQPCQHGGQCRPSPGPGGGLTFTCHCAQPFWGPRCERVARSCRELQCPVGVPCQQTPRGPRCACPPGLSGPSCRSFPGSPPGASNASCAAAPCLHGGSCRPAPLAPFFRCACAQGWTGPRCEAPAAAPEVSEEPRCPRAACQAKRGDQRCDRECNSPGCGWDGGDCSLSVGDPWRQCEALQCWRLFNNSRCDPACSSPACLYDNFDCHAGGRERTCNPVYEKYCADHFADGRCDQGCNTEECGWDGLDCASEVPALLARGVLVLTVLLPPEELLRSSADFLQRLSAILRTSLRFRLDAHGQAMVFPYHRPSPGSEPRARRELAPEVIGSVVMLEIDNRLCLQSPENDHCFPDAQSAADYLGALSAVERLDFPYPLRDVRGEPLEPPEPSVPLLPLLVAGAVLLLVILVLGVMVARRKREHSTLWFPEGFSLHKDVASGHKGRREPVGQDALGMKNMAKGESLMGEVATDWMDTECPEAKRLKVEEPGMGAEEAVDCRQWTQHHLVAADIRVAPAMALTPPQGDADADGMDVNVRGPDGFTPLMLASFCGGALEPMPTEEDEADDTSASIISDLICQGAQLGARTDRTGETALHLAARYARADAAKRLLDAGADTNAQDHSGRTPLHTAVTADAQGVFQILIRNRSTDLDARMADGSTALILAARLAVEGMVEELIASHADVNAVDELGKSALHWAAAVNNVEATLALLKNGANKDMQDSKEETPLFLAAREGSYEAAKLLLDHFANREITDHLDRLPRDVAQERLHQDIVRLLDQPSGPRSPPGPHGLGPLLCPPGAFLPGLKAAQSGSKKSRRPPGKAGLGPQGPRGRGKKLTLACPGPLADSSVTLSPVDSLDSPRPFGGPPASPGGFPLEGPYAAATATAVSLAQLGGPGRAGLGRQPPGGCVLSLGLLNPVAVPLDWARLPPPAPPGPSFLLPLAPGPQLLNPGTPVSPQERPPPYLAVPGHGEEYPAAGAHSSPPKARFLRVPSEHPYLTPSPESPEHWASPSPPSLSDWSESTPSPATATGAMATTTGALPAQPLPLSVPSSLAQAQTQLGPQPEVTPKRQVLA

Consider `CC(C)(C)N1C(=O)[C@H]2[C@H]3[C@H](O)C=CC(=O)[C@@H]3CC[C@H]2C1=O`, for which the composite z-score is -0.832 in assay [1]; -0.117 in assay [5]; -0.0258 in assay [7]; 0.891 in assay [8]; 0.604 in [9]; 0.0469 in [10]. In addition, the composite z-score is 0.294 in assay [11]; -0.407 in assay [12]; -0.428 in [13]; 0.429 in assay [15]; 0.695 in [16]; 0.437 in assay [17]. Also, the composite z-score in assay [18] is 0.711; in [19], 0.715; in assay [20], -0.214. For the same compound, the z-score in assay [2] is 0.985 (inactive); in assay [3] it was 0.632 (inactive); in [4], 1.12 (inactive); in [6], 0.208 (inactive); in [14], -0.128 (inactive).
In the case of `CO[C@H]1COC(=O)[C@H](C)NC(=O)CC=C[C@@H](C)[C@H](OC)COC(=O)[C@@H](OCc2ccccc2)C=C[C@@H]1C`, the composite z-score is 0.269 in [1]; -0.986 in [5]; -0.166 in [7]; 0.941 in assay [8]; -0.458 in assay [9]; -0.15 in assay [10]. Besides, the composite z-score is 0.68 in assay [11]; -0.747 in assay [12]; -1.33 in assay [13]; 0.0389 in assay [15]; 0.362 in assay [16]; 0.475 in assay [17]. Moreover, the composite z-score in assay [18] was found to be 0.492; in assay [19], 0.834; in assay [20], 1.34. Also, the z-score was -0.365 (inactive) in assay [2]; -0.123 (inactive) in [3]; -0.118 (inactive) in [4]; 0.786 (inactive) in [6]; -0.00187 (inactive) in [14].
As for `Cc1cc2c(nc1C)CCCCN2CC(C)ON=C[C@@H](C)[C@H](OCc1ccccc1)C(C)C` (stereo not given in full), the composite z-score is -0.766 in assay [1]; -1.02 in assay [5]; -0.204 in [7]; -0.913 in assay [8]; -1.01 in assay [9]; -0.3 in [10]. Also, the composite z-score in assay [11] is -0.504; in assay [12] it was -0.873; in assay [13], -0.122; in [15] it was -1.92; in [16], -1.05; in assay [17] it was -1.85. Besides, the results for the composite z-score in assay [18], in assay [19] and in assay [20] were -0.934, -0.969 and 0.911, respectively. Further, the z-score in [2] was -0.715 (inactive); in assay [3], -14.4 (active); in assay [4], 0.365 (inactive); in assay [6] it was 0.162 (inactive); in assay [14], -0.037 (inactive).
